# Measurements: PubChem BioAssay (Tox21)
# Records with an inconclusive call do not appear. A call without a number means that no potency is given here. Activity calls are given as the source filed them. Calls come from the whole dose curve; as a rule, active = well fitted curve in the direction sought with a large enough effect in the repeat runs; inconclusive = weak or mixed curves; inactive = no such curve, though single readings can be large; an effect the other way counts as inactive or inconclusive.
# Tested on: not listed separately
# Assay: qHTS assay to identify small molecule antagonists of the androgen receptor (AR) signaling pathway using the MDA cell line - cell viability counter screen (AID 743041; note: nearly all actives have a fitted effect of over 45% in size)
# Conditions: MDA-kb2 viability, CellTiter-Fluor, 16 h, cells co-treated with R1881 androgen agonist; series mostly up to 70.3 µM
# Procedure, shortened: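 Same-well cytotoxicity was assessed by CellTiter-Fluor in MDA-kb2 AR-luc cells after 16 h of compound treatment under R1881 agonism.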
row,Compound,Potency
1,CCCCCCOC(=O)CCCCC(=O)OCCCCCC,inactive
2,O=C1NC(=O)[C@@]2(CCOc3ccc(F)cc32)N1,inactive
3,C=CCCCCCCCCC=O,inactive
4,CCCC(=O)O[C@]1(C(=O)CO)CC[C@H]2[C@@H]3CCC4=CC(=O)CC[C@]4(C)[C@H]3[C@@H](O)C[C@@]21C,inactive
5,O=C1CCCN1C1CCCCC1,inactive
6,CCC=O,inactive
7,CC(C)(C)c1ccc(O)c(O)c1,inactive
8,CN1CCC(=C2c3ccccc3CC(=O)c3sccc32)CC1,inactive
9,NC(=O)c1ccc([N+](=O)[O-])cc1,inactive
10,Cc1cc(O)cc2c1O[C@](C)(CCC[C@H](C)CCC[C@H](C)CCCC(C)C)CC2,inactive
11,C=C(C)CS(=O)(=O)O,inactive
12,CC/C=C\CC/C=C/C(OCC)OCC,inactive
13,CC[N+](C)(C)c1cccc(O)c1,inactive
14,COc1c(N2C[C@@H]3CCCN[C@@H]3C2)c(F)cc2c(=O)c(C(=O)O)cn(C3CC3)c12,inactive
15,CCN(CC)CCOCCOC(=O)C1(c2ccccc2)CCCC1,inactive
16,c1cnc(N2CCN(Cc3ccc4c(c3)OCO4)CC2)nc1,inactive
17,CC(C[N+](C)(C)C)OC(N)=O (stereo not drawn),inactive
18,NS(=O)(=O)c1cc2c(cc1Cl)NC(C1CC3C=CC1C3)NS2(=O)=O (stereo not drawn),inactive
19,Cn1cc(S(C)=O)c(=O)c2ccc(F)cc21 (stereo not drawn),inactive
20,c1ccc([C@H]2CN3CCSC3=N2)cc1,inactive

row,Compound,Potency
1,NC(=O)c1cn(Cc2c(F)cccc2F)nn1,inactive
2,O=c1[nH]c(=O)n([C@H]2C[C@H](O)[C@@H](CO)O2)cc1I,inactive
3,N=c1nc(N2CCCCC2)cc(N)n1O,inactive
4,NCCc1cnc[nH]1,inactive
5,NC(=O)c1ccc(N)cc1,inactive
6,COC(=O)NN,inactive
7,O=C(O)CCCc1ccccc1,inactive
8,CC(=O)Nc1c(I)cc(I)c(C(=O)O)c1I,inactive
9,C1CN(CCOCCN2CCOCC2)CCO1,inactive
10,Nc1cc(=O)[nH]c(N)n1,inactive
11,C/C=C(\C)C#N,inactive
12,OCCCC1CCCCC1,inactive
13,c1ccc(CC2=NCCN2)cc1,inactive
14,O=c1cc(CO)occ1O,inactive
15,CN(C(=O)c1c(O)c2ccccc2n(C)c1=O)c1ccccc1,inactive
16,FC1(F)C(F)(F)C(F)(F)C2(F)C(F)(F)C(F)(F)C(F)(F)C(F)(F)C2(F)C1(F)F (stereo not drawn),inactive
17,FC(F)OC(Cl)C(F)(F)F (stereo not drawn),inactive
18,CC1(C)CO[C@@H](CC(=O)O)CN1,inactive
19,O=C(O)CN(CCOCCOCCN(CC(=O)O)CC(=O)O)CC(=O)O,inactive
20,CCCCCOC(=O)CCCCC,inactive

# Molecular target: Androgen receptor (Homo sapiens) (UniProt P10275)
# Sequence (P10275 whole entry, looked up): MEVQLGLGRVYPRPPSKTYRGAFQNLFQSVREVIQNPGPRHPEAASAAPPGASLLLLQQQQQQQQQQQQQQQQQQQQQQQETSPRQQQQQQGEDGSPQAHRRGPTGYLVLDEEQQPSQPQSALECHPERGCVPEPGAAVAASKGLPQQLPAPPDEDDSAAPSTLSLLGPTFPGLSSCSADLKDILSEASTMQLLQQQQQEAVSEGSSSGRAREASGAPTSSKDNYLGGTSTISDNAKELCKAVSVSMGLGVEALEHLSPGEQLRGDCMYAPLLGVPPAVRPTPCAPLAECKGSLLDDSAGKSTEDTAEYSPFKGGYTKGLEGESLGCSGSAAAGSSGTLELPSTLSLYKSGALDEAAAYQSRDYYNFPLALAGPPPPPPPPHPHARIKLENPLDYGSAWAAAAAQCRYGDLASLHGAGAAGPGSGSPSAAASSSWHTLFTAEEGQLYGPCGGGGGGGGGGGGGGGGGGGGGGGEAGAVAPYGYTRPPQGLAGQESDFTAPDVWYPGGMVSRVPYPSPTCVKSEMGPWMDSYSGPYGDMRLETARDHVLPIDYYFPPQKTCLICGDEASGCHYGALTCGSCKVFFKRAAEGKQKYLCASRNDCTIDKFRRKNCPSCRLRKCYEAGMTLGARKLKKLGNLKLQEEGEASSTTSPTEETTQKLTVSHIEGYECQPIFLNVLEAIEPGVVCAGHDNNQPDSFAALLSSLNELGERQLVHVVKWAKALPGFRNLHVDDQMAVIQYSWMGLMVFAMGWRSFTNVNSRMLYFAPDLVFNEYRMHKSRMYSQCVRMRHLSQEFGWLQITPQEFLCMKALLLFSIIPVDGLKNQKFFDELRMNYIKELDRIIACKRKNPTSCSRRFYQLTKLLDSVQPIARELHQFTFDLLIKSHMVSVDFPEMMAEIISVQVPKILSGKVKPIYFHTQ
# Assay: qHTS assay to identify small molecule antagonists of the androgen receptor (AR) signaling pathway using the MDA cell line (AID 743042; note: nearly all actives have a fitted effect of over 55% in size)
# Conditions: MDA-kb2 AR-luc, MMTV luciferase, R1881 antagonist, 16 h; series mostly up to 70.3 µM
# Procedure, shortened: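 MDA-kb2 breast carcinoma cells carrying MMTV-luciferase (AR/GR responsive) were co-treated with compounds and the agonist R1881 for 16 h at 37C. Inhibition read as ONE-Glo luminescence; CellTiter-Fluor fluorescence measured in parallel for cytotoxicity.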
row,Compound,Potency
1,C=C(C)CS(=O)(=O)O,inactive
2,NS(=O)(=O)c1cc2c(cc1Cl)NC(C1CC3C=CC1C3)NS2(=O)=O (stereo not drawn),inactive
3,FC1(F)C(F)(F)C(F)(F)C2(F)C(F)(F)C(F)(F)C(F)(F)C(F)(F)C2(F)C1(F)F (stereo not drawn),inactive
